# Results as given in PubChem BioAssay (NCI).
# This is part of a sample that, as a whole, favours compounds with a hit. Of some 79,000 tested, about 15% had one in any assay. A number with no mark means an inactive call. Active and inactive are the calls of the source. Cut-off read from the data, not from the text of the source: active = growth inhibition above about 70%; inactive = the rest.
# What was measured:
# [1] = NCI Yeast Anticancer Drug Screen. Data for the rad50 strain (AID 155);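 note: 0% = growth of vehicle-only cultures of the same strain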; settings: S. cerevisiae rad50 strain growth inhibition, active compounds read high
# Method in brief: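 Yeast carrying a defined DNA repair defect were exposed to test compounds, and growth was compared with vehicle-treated controls to give percent inhibition.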
# [2] = NCI Yeast Anticancer Drug Screen. Data for the mec2-1 strain (AID 157); settings: S. cerevisiae mec2-1 strain, active compounds read high
# Method in brief: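 Readout is yeast growth inhibition, normalised to vehicle-treated controls, in the mec2-1 strain exposed to compound.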
# [3] = NCI Yeast Anticancer Drug Screen. Data for the sgs1 mgt1 strain (AID 161);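 note: 0% = growth of cultures given vehicle only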; settings: S. cerevisiae sgs1 mgt1 strain, active compounds read high
# Method in brief: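 This yeast growth screen uses a strain with defined DNA-repair lesions; compound-treated growth is compared with vehicle-treated growth.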
# [4] = NCI Yeast Anticancer Drug Screen. Data for the cln2 rad14 strain (AID 165);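 note: 0% = growth equal to vehicle treated cultures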; settings: S. cerevisiae cln2 rad14 strain, active compounds read high
# Method in brief: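 Relative to vehicle controls, growth inhibition of compound-treated cln2 rad14 yeast was recorded.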
# [5] = NCI Yeast Anticancer Drug Screen. Data for the bub3 strain (AID 167); settings: S. cerevisiae bub3 mutant strain, active compounds read high
# Method in brief: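 Compounds were applied to a genetically altered yeast strain carrying a cell-cycle control defect. Growth inhibition was scored against vehicle-treated controls.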
# [6] = NCI Yeast Anticancer Drug Screen. Data for the mlh1 rad18 strain (AID 175); settings: S. cerevisiae mlh1 rad18 strain growth inhibition, active compounds read high
# Method in brief: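 Test agents were incubated with a yeast strain of defined genotype (DNA damage repair defect). Inhibition of growth was derived by comparison with vehicle-exposed cultures.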
# [7] = at 5.0 µM (retest, dose inferred, filed as 0.5)
# [8] = at 50.0 µM (retest, dose inferred, filed as 5.0)
Structure (SMILES),"growth inhibition [1, 7]","growth inhibition [1, 8]",growth inhibition ([1]; at 50.0 µM),"growth inhibition [2, 7]","growth inhibition [2, 8]",growth inhibition ([2]; at 50.0 µM),"growth inhibition [3, 7]","growth inhibition [3, 8]",growth inhibition ([3]; at 50.0 µM),"growth inhibition [4, 7]","growth inhibition [4, 8]",growth inhibition ([4]; at 50.0 µM),"growth inhibition [5, 7]","growth inhibition [5, 8]",growth inhibition ([5]; at 50.0 µM),"growth inhibition [6, 7]","growth inhibition [6, 8]",growth inhibition ([6]; at 50.0 µM)
COc1ccc(C2Cc3cc(OC)ccc3C2=O)cc1 (centres undefined),13%,94% (active),45.5%,9%,98% (active),29.4%,17%,95% (active),56.5%,19%,95% (active),23.6%,32%,97% (active),96% (active),10%,97% (active),57.4%
CCOC(=O)C1=C(c2ccccc2)c2ccccc2OC1C(=O)O (centres undefined),8%,38%,26.5%,22%,60%,14.8%,16%,64%,19.5%,2%,38%,59.9%,16%,29%,32.5%,34%,78% (active),55.8%
CCCCCCCCCc1cc(O)c(O)cc1CCCCCCCCC,-8%,80% (active),22.4%,-13%,68%,25.2%,-7%,42%,42.9%,-23%,86% (active),54.1%,-12%,79% (active),22.4%,-2%,66%,1.65%
O=c1oc2c/c(=C\c3ccccc3)c(=O)c3cccc1c3-2,-6%,97% (active),84.4% (active),-2%,95% (active),88.7% (active),12%,97% (active),81.2% (active),-7%,96% (active),87.2% (active),-7%,96% (active),86.7% (active),28%,96% (active),78.7% (active)
Nc1cccc2c1C(=O)c1ccc(Cl)cc1C2=O,69%,81% (active),93.7% (active),18%,34%,71.8% (active),4%,61%,55%,0%,6%,-17.6%,12%,39%,85.4% (active),15%,60%,44.8%
O=C(O)CNc1ccc2c(c1)Cc1cc(Br)ccc1-2,19%,88% (active),97.2% (active),-1%,87% (active),96.2% (active),55%,98% (active),97.9% (active),-3%,59%,88.9% (active),-1%,85% (active),96.5% (active),45%,96% (active),97.7% (active)
Cc1ccc(NC(=S)N(CCC#N)C2CCCCC2)cc1C,-12%,-10%,21.9%,-22%,-21%,-7.55%,-6%,10%,10.3%,-2%,3%,0.5%,7%,7%,1.85%,-27%,-28%,14.6%
CCOc1ccccc1/C=C1\C=Nc2ccccc21,6%,-16%,11.8%,-16%,8%,16.1%,-6%,0%,16.2%,25%,16%,7.65%,8%,15%,24.7%,-10%,-17%,6.35%
Clc1ccc(Cl)c(SCCCN2CCNCC2)c1,36%,65%,79.7% (active),0%,32%,48.2%,35%,65%,54.2%,6%,39%,40%,18%,59%,82.4% (active),23%,43%,74.4% (active)
CCc1cccc(C)c1NC(=O)C(=O)C(C#N)c1ccc(C)cc1 (centres undefined),-3%,27%,28.5%,0%,5%,13.2%,-25%,-1%,17.9%,8%,18%,13.7%,-4%,39%,16.1%,13%,24%,23.9%
O=C(O)/C=C/CCC1SCC2NC(=O)NC21 (centres undefined),96% (active),96% (active),80.3% (active),98% (active),97% (active),84.2% (active),96% (active),96% (active),88.3% (active),94% (active),95% (active),84% (active),97% (active),97% (active),87.5% (active),96% (active),96% (active),83% (active)
CCOC(=O)C1CSC(c2c(CO)cnc(C)c2O)N1 (centres undefined),-1%,5%,47.6%,-8%,-3%,0.75%,-3%,2%,9.55%,4%,7%,-4.1%,2%,14%,10.8%,2%,5%,18.1%
Cc1ccc(N2CCN(c3c(N)cncc3Br)CC2)cc1,-4%,-4%,94% (active),6%,14%,97.3% (active),0%,18%,92.8% (active),0%,-15%,46.5%,19%,71% (active),96% (active),-4%,-1%,90.8% (active)
Nc1ccc(Cl)c2ccccc12,-1%,42%,84.2% (active),-4%,20%,76.8% (active),-5%,12%,71.2% (active),40%,26%,53.5%,6%,48%,57.9%,-4%,33%,74.5% (active)
NC(=O)NC(=O)N/N=C/c1ccc([N+](=O)[O-])o1,2%,25%,74.8% (active),1%,20%,22.9%,5%,27%,68.2%,-1%,12%,38%,-5%,17%,27.2%,4%,40%,61.5%
CCOC(=O)/C(=N/NS(=O)(=O)c1c(C)cc(C)cc1C)c1ccco1,-2%,13%,64.6%,-2%,25%,45.5%,2%,41%,50.4%,0%,-4%,38.3%,1%,29%,79.8% (active),4%,34%,80.7% (active)
CCCCc1ccc(Nc2nc(N)c3[nH]cnc3n2)cc1,19%,35%,82.1% (active),25%,26%,84% (active),18%,31%,36.1%,21%,34%,16.7%,16%,31%,34.7%,22%,40%,91.6% (active)
Cc1cc(C)c(CCCC(=O)c2c(C)cc(C)cc2C)c(C)c1,-7%,28%,9.85%,-4%,1%,-1.6%,-7%,23%,9.85%,1%,-10%,29.1%,1%,6%,15.6%,-3%,-12%,9.75%
